Experimental data reported in the antibiotic and cytotoxicity screens of Wong et al. (2023).
Hit rate of the full screen: of about 39,000 compounds, about 500 (1.3%) were called active. The entries come from a sample that favours actives as a whole.

system: S. aureus RN4220; assay: growth inhibition call (relative growth <= 0.2); settings: 50 µM

Growth inhibition call, inactive:
COc1ccc(NC(=O)N2CCCCN3[C@H](CN(C)C(C)=O)[C@H](c4ccc(C#Cc5ccccc5)cc4)[C@@H]3C2)cc1, Cc1noc(C)c1NC(=O)N(C)C[C@H]1OCCCC[C@@H](C)Oc2ccc(NS(=O)(=O)c3ccc(F)cc3)cc2C(=O)N([C@H](C)CO)C[C@@H]1C, C[C@H](CO)N1C[C@H](C)[C@@H](CN(C)Cc2ccc3c(c2)OCO3)Oc2c(NS(=O)(=O)c3cn(C)cn3)cccc2C1=O, C[C@H]1CCCCO[C@H](CN(C)C(=O)Nc2ccccc2)[C@@H](C)CN([C@@H](C)CO)C(=O)c2cc(NC(=O)Cc3ccccc3)ccc2O1, Cn1cnc(S(=O)(=O)N2CC[C@H]3NC(=O)C[C@H]32)c1, C[C@@H]1CN([C@@H](C)CO)C(=O)CCCn2cc(nn2)CO[C@@H]1CN(C)Cc1ccc(C(=O)Nc2ccccc2N)cc1, C[C@H]1CCCCO[C@H](CN(C)CC2CCCCC2)[C@@H](C)CN([C@@H](C)CO)C(=O)c2cc(NC(=O)Nc3cccc4ccccc34)ccc2O1, CC(C)NC(=O)N(C)C[C@@H]1Oc2ccc(NC(=O)C3CCCCC3)cc2CC(=O)N([C@H](C)CO)C[C@H]1C, COc1ccc(S(=O)(=O)N(C)C[C@@H]2Oc3ccc(NC(=O)CCN4CCOCC4)cc3CC(=O)N([C@@H](C)CO)C[C@H]2C)cc1, CNC(=O)Cc1ccccc1, C[C@@H]1CN([C@@H](C)CO)C(=O)c2cccc(NS(=O)(=O)c3ccc(F)cc3)c2O[C@H]1CN(C)C(=O)Nc1ccc(C(F)(F)F)cc1, CC1=C(C(=O)O)N2C(=O)[C@@H](NC(=O)[C@H](N)c3ccccc3)[C@H]2SC1, C[C@H](CO)N1C[C@H](C)[C@H](CN(C)C(=O)Nc2ccc3c(c2)OCO3)Oc2ncc(-c3cncnc3)cc2C1=O, NC[C@H]1O[C@H](O[C@H]2[C@H](O)[C@@H](O[C@H]3O[C@H](CO)[C@@H](O)[C@H](N)[C@H]3O)[C@H](N)C[C@@H]2N)[C@H](N)[C@@H](O)[C@@H]1O, CCS(=O)(=O)Nc1ccc2c(c1)C(=O)N(C)[C@H]1CC[C@@H](CC(=O)N3CCN(C)CC3)O[C@@H]1CO2

Growth inhibition call, active:
CC(=O)OCC1=C(C(=O)[O-])N2C(=O)C(NC(=O)CSc3ccncc3)C2SC1.[Na+] (centres undefined), Cl.O=C(O)c1cn(-c2ccc(F)cc2)c2cc(N3CCNCC3)c(F)cc2c1=O, C1CCC(C(C[C@H]2CCCCN2)C2CCCCC2)CC1, COc1ccccc1CNC(=O)C[C@@H]1CC[C@@H]2[C@H](COC[C@@H](O)CN2C(=O)Nc2ccc(Cl)cc2)O1
